# From PubChem BioAssay AID2069 (Sanford-Burnham Center for Chemical Genomics, 2009)
# The whole screen tested about 1,200 compounds, of which about 210 (18%) were called active. These entries were drawn from the full list. Unmarked numbers belong to inactive results. No stated cut-off is given here; in the data, active means inhibition above about 30%; inactive means the rest.
# Test: fluorescence readout artefact check – biochemical, HTRF, uHTS, artefact control for SUMOylation inhibitor project, confirmation (AID 2069)
# Settings: HTRF interference counterscreen, at 35 µM, active compounds read high
row,Compound,inhibition
1,CCC(C)(C)C1CCc2c(sc(NC(=O)c3ccccc3C(=O)O)c2C#N)C1 (configuration not stated),7.6%
2,Nc1ccccc1NC1=CC(=O)CC(c2ccco2)C1 (configuration not stated),16.8%
3,N#Cc1c(NC(=O)CSc2ncnc3sccc23)oc(-c2ccco2)c1-c1ccco1,7.1%
4,Cc1ccc(Cn2nnnc2CN2CCC(NC(=O)C(C)(C)C)CC2)cc1,5.15%
5,O=C1C=C(NCc2ccccc2)c2ccccc2C1=O,-1.95%
6,N#Cc1c(N2CCCCC2)nc(N)c2c(N)nc(SCC(=O)O)cc12,14.9%
7,CC(C)c1ccc(NC(=O)C[n+]2ccn(C3=C([O-])c4ccccc4C3=O)c2)cc1,-10.2%
8,CCOc1ccc(C2Nc3cccc4cccc(c34)N2)cc1OC,-29.6%
9,Cc1oc2c(c(C)cc3oc(=O)c(CC(=O)NCC(=O)NCC(=O)NCC(C)O)c(C)c32)c1C (configuration not stated),47.8% (active)
10,Cc1ccc(NC(=O)Cn2nc(C(=O)Nc3ccc(C)cc3)ccc2=O)cc1,4.7%
11,COc1ccc(CCNC(=O)c2ccc3nc(-c4ccco4)c(-c4ccco4)nc3c2)cc1OC,13.3%
12,Cn1c2ccc(Cl)cc2c2nc3ccccc3nc21,21.9%
13,O=[N+]([O-])c1ccc(N2CCN(CCO)CC2)c2ncccc12,-19.1%
14,O=C1c2ccccc2C(=O)C12OC2c1ccc(Cl)cc1 (configuration not stated),4.4%
15,O=C1Nc2ccc(C(F)(F)F)cc2N2CCCC12 (configuration not stated),5.75%
16,CC(=O)Oc1ccc2cc(-c3nc4ccccc4n3C)c(=O)oc2c1,38.6% (active)
17,CCCCn1c(NC(C)=O)c(C#N)c2nc3ccccc3nc21,33% (active)
18,O=c1cc(-c2ccc(F)cc2)[nH][nH]1,-7.15%
19,O=c1c(-c2c(O)cc(O)c3c(=O)cc(-c4ccc(O)cc4)oc23)c(-c2ccc(O)cc2)oc2cc(O)cc(O)c12,35.6% (active)
20,Cn1c(=O)cc(C(=O)N/N=C/c2ccc(Cl)cc2)[nH]c1=O,-5.8%
21,COc1ccc(C2C(C(C)=O)=C(O)C(=O)N2C)c(OC)c1 (configuration not stated),-3.35%
22,O=C(N/N=C/c1ccc([N+](=O)[O-])o1)c1cc2c(ccc3ccccc32)o1,20.9%
23,Cc1ccc(C(=O)Nc2nnc(CC(=O)N/N=C/c3ccc(O)c(O)c3)s2)cc1,-1%

row,Compound,inhibition
1,COc1cccc(OC)c1C(=O)N1CCNCC1,-12.3%
2,CCCCCCCn1c(NC(=O)CC)nc2ccccc21,4.3%
3,N#C/C(=C/c1ccc(-c2cc(C(=O)O)cc(C(=O)O)c2)o1)c1nc2ccccc2s1,13.9%
4,CN(C)/C=N/c1nc2nccc(-c3ccc(F)cc3)n2n1,37.5% (active)
5,O=[N+]([O-])c1ccc(O)c(/C=N/NC(=S)Nc2ccc(Cl)cc2Cl)c1,-23.9%
6,CSc1nnc(SCc2nc3sc(C(=O)O)c(C)c3c(=O)[nH]2)s1,31.2% (active)
7,CC(=O)Nc1ccc(-c2nc3ccc(NC(C)=O)cc3o2)cc1,40.8% (active)
8,Cc1ccc(/C=c2\sc3nc(-c4ccco4)nn3c2=O)o1,-1.1%
9,O=C(N/N=C/c1cc(Br)cc(Br)c1O)c1ccncc1,12.4%
10,COc1ccc2c(c1)c(=O)oc1c(C)c(OCc3ccc(C(=O)O)cc3)ccc12,31.4% (active)
11,Nc1ccc2nc(-c3ccc(-c4nc5ccc(N)cc5[nH]4)cc3)[nH]c2c1,25.4%
12,COC(=O)c1c(NC(=O)COC(=O)c2ccc(NC(=O)CC#N)cc2)sc2c1CCCCC2,4.25%
13,Cc1ccc(N2CSC3=C(C#N)C(c4cccs4)CC(=O)N3C2)cc1 (configuration not stated),-28.4%
14,Cc1cc(C)n(Cc2ccc(C(=O)N/N=C/c3ccc(-c4ccc([N+](=O)[O-])cc4)o3)o2)n1,6.7%
15,S=C(Nc1ccc2nsnc2c1)N1CCCC1,35.6% (active)
16,Cc1cccc(C(=O)NC2C(=O)NNC2c2ccc(Cl)cc2)c1 (configuration not stated),-5.5%
17,Cc1cccn2c(=O)c3cc(S(=O)(=O)c4ccccc4)c(=N)n(Cc4ccco4)c3nc12,5.25%
18,CN(C)/C=N/c1nc2nccc(-c3cccnc3)n2n1,49.2% (active)
19,N#Cc1c(-c2ccc(Cl)cc2)cc(-c2cccs2)nc1SCC(=O)O,-4.9%
20,Cc1cc[n+](-c2[nH]c(=O)sc2/C=N/N=C(\[O-])c2ccncc2)cc1,-1.55%
21,CC(C)(C)c1cc(=O)n(-c2ccccc2)[nH]1,-0.65%
22,O=[N+]([O-])c1cc(Cl)cc(/C=N/NC(=S)Nc2ccc(S(=O)(=O)N3CCOCC3)cc2)c1O,80.5% (active)
23,CCOC(=O)c1c(C)oc2c1C(=O)c1ccccc1C2=O,1.65%

row,Compound,inhibition
1,O=c1c2ccccc2nc(/C=C/c2cccnc2)n1Cc1ccccc1,30.9% (active)
2,COc1ccc(-c2cc(C(F)(F)F)n3ncc(C(=O)NCc4ccco4)c3n2)cc1,44.1% (active)
3,CC(=O)N1C(=S)NC(=O)/C1=C1/C(=O)N(CC(=O)Nc2cccc(C)c2)c2ccccc21,4.65%
4,Oc1cccc(C=NCc2ccccc2)c1O,-0.8%
5,Cc1ccc(S(=O)(=O)C(C#N)c2nc3ccccc3nc2N2CCCC2)cc1C (configuration not stated),-3.55%
6,Cc1ccc(C(=O)NC2(O)C(=O)c3ccccc3C2=O)cc1C,29.6%
7,COC(=O)c1scc(C)c1NC(=O)C(Cl)c1ccccc1 (configuration not stated),0.85%
8,O=C(N/N=C/c1cc(Cl)cc([N+](=O)[O-])c1O)c1ccccc1NS(=O)(=O)c1cccs1,39.8% (active)
9,Nc1ccc(Br)c2cccnc12,11.4%
10,COc1ccc(S(=O)(=O)/N=C2/NC(=O)/C(=C\c3ccco3)S2)cc1,-10.3%
11,N#CCCN(Cc1cccnc1)C(=S)NC1CC2C=CC1C2 (configuration not stated),-9.75%
12,S=C(Nc1ccc2nsnc2c1)N1CCCCCC1,6.8%
13,O=C(NC1(O)C(=O)c2ccccc2C1=O)c1ccccc1,57.5% (active)
14,O=C(Nc1ccccc1-c1nc2ccccc2s1)c1cccnc1Cl,64% (active)
15,CCOC(=O)c1c2ccc(OCC(=O)NN)cc2n2ccccc12,29.6%
16,O=C(N/N=C/c1ccc(F)cc1)c1cc(-c2ccco2)nc2ccccc12,13%
17,O=C(CCc1ccccc1)NNc1cc(N2CCCCC2)nc(N2CCCCC2)n1,14.2%
18,CNc1nnc(-c2cc3ccccc3oc2=O)s1,23.1%
19,Cc1ccc(Sc2cc(NCCCO)c([N+](=O)[O-])c3nonc23)cc1,0.15%
20,CCc1cc2c(=O)c(Oc3ccccc3F)c(C)oc2c(CN(C)C)c1O,62.9% (active)
21,NC(=O)CC(NC(=O)Cc1cccc2ccccc12)c1ccc(NCCc2ccccc2F)c([N+](=O)[O-])c1 (configuration not stated),0.5%
22,Cn1c2ccccc2c2cnn(CC(=O)Nc3ccc(Cl)cc3)c(=O)c21,15.8%
23,COc1cc2cc(NC(C)=O)cc(NCc3ccccc3)c2cc1OC,-19.9%

row,Compound,inhibition
1,CCOC(=O)C1CCCN(c2cc(NCCCO)c([N+](=O)[O-])c3nonc23)C1 (configuration not stated),-8.1%
2,COCCNC(=S)Nc1cccc2cnccc12,4.9%
3,Cc1ccc(-n2nc(C)c3c2OC(N)=C(C#N)C3c2ccoc2)cc1 (configuration not stated),1.75%
4,CCOc1ccc(NC(=S)Nc2ccc3nsnc3c2)cc1,19.4%
5,Cc1ccc(NC(=O)Cn2c(=O)oc3cc(S(=O)(=O)N4CCC(C)CC4)ccc32)cc1C,-3.55%
6,O=C(NCc1ccccc1)c1ccc2nc(-c3ccco3)c(-c3ccco3)nc2c1,15.6%
7,Nc1ccc2nc(-c3ccccc3)sc2c1,66% (active)
8,Cc1cc(Br)ccc1-n1[nH]c(C)c(C=Nc2cccc3nsnc23)c1=O,14.9%
9,CCOc1cc(NC(=S)NCc2ccco2)c(OCC)cc1NC(=O)CC,-7.1%
10,O=[N+]([O-])c1c(NCc2ccccc2)cc(N2CCc3ccccc3C2)c2nonc12,0.75%
11,Cc1cccn2c(=O)c3cc(C(=O)NC4CCCCCC4)sc3nc12,31.1% (active)
12,Cc1oc(-c2ccc(F)cc2)cc1-c1nn2c(-c3ccoc3C)nnc2s1,-3.45%
13,Nc1c(C(=O)Nc2ccc(Br)cc2)sc2nc(-c3ccco3)ccc12,28.9%
14,N=c1c(S(=O)(=O)c2ccc(Cl)cc2)cc2c(=O)n3ccccc3nc2n1Cc1ccco1,-23.2%
15,O=Cc1cn(-c2ccccc2)nc1-c1cc2cc(O)ccc2oc1=O,11.8%
16,COc1ccc(S(=O)(=O)C(C#N)c2nc3ccccc3nc2N2CCC(C)CC2)cc1 (configuration not stated),-6%
17,CC1(OC(=O)c2cccs2)C(=O)C=C2C=C3CCCN3C=C2C1=O (configuration not stated),7.4%
18,NC(=S)n1[nH]c(-c2ccc([N+](=O)[O-])cc2)c(N=Nc2cccc(Cl)c2)c1=O,10.7%
19,COC(=O)c1cc(O)cc(OC)c1Oc1cc(C)cc(O)c1C(=O)O,11%
20,Oc1ccc(C=Nc2cccc3ccccc23)c(O)c1,0.55%
21,O=C(NNc1cc(N2CCOCC2)nc(N2CCOCC2)n1)c1ccc([N+](=O)[O-])cc1,1.6%
22,COC(=O)Cn1c2ccc(C)cc2c2nc(C)sc21,2.05%
23,O=C(NCCc1csc(-c2ccccc2)n1)c1c(F)cccc1Cl,-9.35%
